Laboratory results: the supplement of paper PMC4466140

These binders were tested against AgAbp1 (assay: SPOT peptide array binding signal intensity (averaged, normalized) (arbitrary units (background-subtracted, floor 0; scale differs between SH3 domains)); higher = stronger binding of the SH3 domain to the peptide).
In short: (§1)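 Cellulose membranes carried synthetic 15-mer peptides with cysteines swapped for serines. These were incubated overnight at 4°C with 10 μg/ml of GST-fused SH3 domains from four yeast species in TBS-based blocking buffer. Binding signal, detected with anti-GST antibody and quantified in Genespotter, is the normalized, background-subtracted spot intensity averaged over replicates, in arbitrary units specific to each domain.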
In the case of SAPDIPPRSPNRNAH, the “SPOT peptide array binding signal intensity” value is reported as at most 0.

These binders were tested against AgBbc1 in the same assay as above.
In short: as §1
SAPDIPPRSPNRNAH was tested, and the “SPOT peptide array binding signal intensity” value was 498.

The binders below were run against AgBem1-D1 in the same assay as above.
In short: as §1
SAPDIPPRSPNRNAH was tested, and the “SPOT peptide array binding signal intensity” value was at most 0.

What follows are binders tested against AgBzz1-D1 in the same assay as above.
In short: as §1
In the case of SAPDIPPRSPNRNAH, the “SPOT peptide array binding signal intensity” value is reported as 34.5.

These binders were tested against AgBzz1-D2 in the same assay as above.
In short: as §1
For SAPDIPPRSPNRNAH, the “SPOT peptide array binding signal intensity” value was at most 0.

What follows are binders tested against AgCyk3 in the same assay as above.
In short: as §1
SAPDIPPRSPNRNAH was tested, and the “SPOT peptide array binding signal intensity” value was at most 0.

These binders were tested against AgFus1 in the same assay as above.
In short: as §1
SAPDIPPRSPNRNAH was tested, and the “SPOT peptide array binding signal intensity” value was at most 0.

Each binder was assayed against AgHof1 in the same assay as above.
In short: as §1
In the case of SAPDIPPRSPNRNAH, the “SPOT peptide array binding signal intensity” value is reported as at most 0.

These binders were tested against AgHse1 in the same assay as above.
In short: as §1
With SAPDIPPRSPNRNAH the “SPOT peptide array binding signal intensity” value was at most 0.

Each binder was assayed against AgLsb1 in the same assay as above.
In short: as §1
For SAPDIPPRSPNRNAH, the “SPOT peptide array binding signal intensity” value was 324.

Each binder was assayed against AgLsb4 in the same assay as above.
In short: as §1
SAPDIPPRSPNRNAH was tested, and the “SPOT peptide array binding signal intensity” value was 328.

The binders below were run against AgMyo5 in the same assay as above.
In short: as §1
In the case of SAPDIPPRSPNRNAH, the “SPOT peptide array binding signal intensity” value is reported as at most 0.

What follows are binders tested against AgNbp2 in the same assay as above.
In short: as §1
With SAPDIPPRSPNRNAH the “SPOT peptide array binding signal intensity” value was 3.5.

These binders were tested against AgRvs167 in the same assay as above.
In short: as §1
With SAPDIPPRSPNRNAH the “SPOT peptide array binding signal intensity” value was 36.3.

These binders were tested against AgSho1 in the same assay as above.
In short: as §1
In the case of SAPDIPPRSPNRNAH, the “SPOT peptide array binding signal intensity” value is reported as at most 0.

What follows are binders tested against AgSla1-D1-D2 in the same assay as above.
In short: as §1
In the case of SAPDIPPRSPNRNAH, the “SPOT peptide array binding signal intensity” value is reported as at most 0.

These binders were tested against AgSla1-D3 in the same assay as above.
In short: as §1
For SAPDIPPRSPNRNAH, the “SPOT peptide array binding signal intensity” value was at most 0.

Each binder was assayed against CaAbp1-D1 in the same assay as above.
In short: as §1
SAPDIPPRSPNRNAH was tested, and the “SPOT peptide array binding signal intensity” value was at most 0.

These binders were tested against CaAbp1-D2 in the same assay as above.
In short: as §1
SAPDIPPRSPNRNAH was tested, and the “SPOT peptide array binding signal intensity” value was 4.5.

Each binder was assayed against CaBbc1 in the same assay as above.
In short: as §1
In the case of SAPDIPPRSPNRNAH, the “SPOT peptide array binding signal intensity” value is reported as 575.

These binders were tested against CaBem1-D1 in the same assay as above.
In short: as §1
In the case of SAPDIPPRSPNRNAH, the “SPOT peptide array binding signal intensity” value is reported as 1.

The binders below were run against CaBzz1-D1 in the same assay as above.
In short: as §1
In the case of SAPDIPPRSPNRNAH, the “SPOT peptide array binding signal intensity” value is reported as 85.

What follows are binders tested against CaBzz1-D2 in the same assay as above.
In short: as §1
With SAPDIPPRSPNRNAH the “SPOT peptide array binding signal intensity” value was at most 0.

These binders were tested against CaCyk3 in the same assay as above.
In short: as §1
In the case of SAPDIPPRSPNRNAH, the “SPOT peptide array binding signal intensity” value is reported as 3.

Each binder was assayed against CaFus1 in the same assay as above.
In short: as §1
With SAPDIPPRSPNRNAH the “SPOT peptide array binding signal intensity” value was at most 0.

What follows are binders tested against CaHof1 in the same assay as above.
In short: as §1
With SAPDIPPRSPNRNAH the “SPOT peptide array binding signal intensity” value was at most 0.

These binders were tested against CaHse1 in the same assay as above.
In short: as §1
For SAPDIPPRSPNRNAH, the “SPOT peptide array binding signal intensity” value was 9.75.

Each binder was assayed against CaLsb1 in the same assay as above.
In short: as §1
SAPDIPPRSPNRNAH was tested, and the “SPOT peptide array binding signal intensity” value was 0.25.

These binders were tested against CaLsb4 in the same assay as above.
In short: as §1
SAPDIPPRSPNRNAH was tested, and the “SPOT peptide array binding signal intensity” value was 4890.

These binders were tested against CaMyo5 in the same assay as above.
In short: as §1
In the case of SAPDIPPRSPNRNAH, the “SPOT peptide array binding signal intensity” value is reported as at most 0.

These binders were tested against CaNbp2 in the same assay as above.
In short: as §1
With SAPDIPPRSPNRNAH the “SPOT peptide array binding signal intensity” value was at most 0.

The binders below were run against CaRvs167 in the same assay as above.
In short: as §1
In the case of SAPDIPPRSPNRNAH, the “SPOT peptide array binding signal intensity” value is reported as 321.

What follows are binders tested against CaRvs167-3 in the same assay as above.
In short: as §1
For SAPDIPPRSPNRNAH, the “SPOT peptide array binding signal intensity” value was 1.

The binders below were run against CaSho1 in the same assay as above.
In short: as §1
With SAPDIPPRSPNRNAH the “SPOT peptide array binding signal intensity” value was at most 0.

The binders below were run against CaSla1-D1-D2 in the same assay as above.
In short: as §1
With SAPDIPPRSPNRNAH the “SPOT peptide array binding signal intensity” value was 290.

Each binder was assayed against CaSla1-D3 in the same assay as above.
In short: as §1
With SAPDIPPRSPNRNAH the “SPOT peptide array binding signal intensity” value was at most 0.

What follows are binders tested against ScAbp1 in the same assay as above.
In short: as §1
SAPDIPPRSPNRNAH was tested, and the “SPOT peptide array binding signal intensity” value was 4.5.

The binders below were run against ScBbc1 in the same assay as above.
In short: as §1
With SAPDIPPRSPNRNAH the “SPOT peptide array binding signal intensity” value was 35.8.

What follows are binders tested against ScBem1-D1 in the same assay as above.
In short: as §1
SAPDIPPRSPNRNAH was tested, and the “SPOT peptide array binding signal intensity” value was at most 0.

Each binder was assayed against ScBzz1-D1 in the same assay as above.
In short: as §1
For SAPDIPPRSPNRNAH, the “SPOT peptide array binding signal intensity” value was at most 0.

Each binder was assayed against ScBzz1-D2 in the same assay as above.
In short: as §1
In the case of SAPDIPPRSPNRNAH, the “SPOT peptide array binding signal intensity” value is reported as at most 0.

Each binder was assayed against ScCyk3 in the same assay as above.
In short: as §1
For SAPDIPPRSPNRNAH, the “SPOT peptide array binding signal intensity” value was at most 0.

The binders below were run against ScFus1 in the same assay as above.
In short: as §1
With SAPDIPPRSPNRNAH the “SPOT peptide array binding signal intensity” value was at most 0.

The binders below were run against ScHof1 in the same assay as above.
In short: as §1
For SAPDIPPRSPNRNAH, the “SPOT peptide array binding signal intensity” value was at most 0.

The binders below were run against ScHse1 in the same assay as above.
In short: as §1
In the case of SAPDIPPRSPNRNAH, the “SPOT peptide array binding signal intensity” value is reported as 17.5.

These binders were tested against ScLsb1 in the same assay as above.
In short: as §1
SAPDIPPRSPNRNAH was tested, and the “SPOT peptide array binding signal intensity” value was 763.

What follows are binders tested against ScLsb2 in the same assay as above.
In short: as §1
With SAPDIPPRSPNRNAH the “SPOT peptide array binding signal intensity” value was 1090.

These binders were tested against ScLsb3 in the same assay as above.
In short: as §1
In the case of SAPDIPPRSPNRNAH, the “SPOT peptide array binding signal intensity” value is reported as 5380.

These binders were tested against ScLsb4 in the same assay as above.
In short: as §1
In the case of SAPDIPPRSPNRNAH, the “SPOT peptide array binding signal intensity” value is reported as 936.

What follows are binders tested against ScMyo3 in the same assay as above.
In short: as §1
With SAPDIPPRSPNRNAH the “SPOT peptide array binding signal intensity” value was at most 0.

The binders below were run against ScMyo5 in the same assay as above.
In short: as §1
With SAPDIPPRSPNRNAH the “SPOT peptide array binding signal intensity” value was at most 0.

These binders were tested against ScNbp2 in the same assay as above.
In short: as §1
For SAPDIPPRSPNRNAH, the “SPOT peptide array binding signal intensity” value was 57.

These binders were tested against ScPex13 in the same assay as above.
In short: as §1
For SAPDIPPRSPNRNAH, the “SPOT peptide array binding signal intensity” value was 130.

Each binder was assayed against ScRvs167 in the same assay as above.
In short: as §1
With SAPDIPPRSPNRNAH the “SPOT peptide array binding signal intensity” value was 1360.

Each binder was assayed against ScSho1 in the same assay as above.
In short: as §1
SAPDIPPRSPNRNAH was tested, and the “SPOT peptide array binding signal intensity” value was 13.5.

Each binder was assayed against ScSla1-D1-D2 in the same assay as above.
In short: as §1
With SAPDIPPRSPNRNAH the “SPOT peptide array binding signal intensity” value was 134.

What follows are binders tested against ScSla1-D3 in the same assay as above.
In short: as §1
SAPDIPPRSPNRNAH was tested, and the “SPOT peptide array binding signal intensity” value was at most 0.

The binders below were run against SpAbp1-D1 in the same assay as above.
In short: as §1
For SAPDIPPRSPNRNAH, the “SPOT peptide array binding signal intensity” value was at most 0.

What follows are binders tested against SpBbc1 in the same assay as above.
In short: as §1
SAPDIPPRSPNRNAH was tested, and the “SPOT peptide array binding signal intensity” value was 3.5.

What follows are binders tested against SpBzz1-D1 in the same assay as above.
In short: as §1
With SAPDIPPRSPNRNAH the “SPOT peptide array binding signal intensity” value was at most 0.

What follows are binders tested against SpBzz1-D2 in the same assay as above.
In short: as §1
In the case of SAPDIPPRSPNRNAH, the “SPOT peptide array binding signal intensity” value is reported as at most 0.

Each binder was assayed against SpCyk3 in the same assay as above.
In short: as §1
SAPDIPPRSPNRNAH was tested, and the “SPOT peptide array binding signal intensity” value was at most 0.

Each binder was assayed against SpHof1 in the same assay as above.
In short: as §1
With SAPDIPPRSPNRNAH the “SPOT peptide array binding signal intensity” value was 0.75.

These binders were tested against SpHof1-2 in the same assay as above.
In short: as §1
For SAPDIPPRSPNRNAH, the “SPOT peptide array binding signal intensity” value was at most 0.

The binders below were run against SpHof1-3 in the same assay as above.
In short: as §1
SAPDIPPRSPNRNAH was tested, and the “SPOT peptide array binding signal intensity” value was 1.

The binders below were run against SpHse1 in the same assay as above.
In short: as §1
SAPDIPPRSPNRNAH was tested, and the “SPOT peptide array binding signal intensity” value was 12.

What follows are binders tested against SpLsb1 in the same assay as above.
In short: as §1
For SAPDIPPRSPNRNAH, the “SPOT peptide array binding signal intensity” value was 540.

Each binder was assayed against SpLsb4 in the same assay as above.
In short: as §1
For SAPDIPPRSPNRNAH, the “SPOT peptide array binding signal intensity” value was 6620.

Each binder was assayed against SpMyo1 in the same assay as above.
In short: as §1
In the case of SAPDIPPRSPNRNAH, the “SPOT peptide array binding signal intensity” value is reported as at most 0.

What follows are binders tested against SpNbp2 in the same assay as above.
In short: as §1
SAPDIPPRSPNRNAH was tested, and the “SPOT peptide array binding signal intensity” value was 59.5.

What follows are binders tested against SpPex13 in the same assay as above.
In short: as §1
In the case of SAPDIPPRSPNRNAH, the “SPOT peptide array binding signal intensity” value is reported as at most 0.

Each binder was assayed against SpRvs167 in the same assay as above.
In short: as §1
In the case of SAPDIPPRSPNRNAH, the “SPOT peptide array binding signal intensity” value is reported as 1600.

The binders below were run against SpSla1-D1-D2 in the same assay as above.
In short: as §1
For SAPDIPPRSPNRNAH, the “SPOT peptide array binding signal intensity” value was at most 0.

The binders below were run against SpSla1-D3 in the same assay as above.
In short: as §1
SAPDIPPRSPNRNAH was tested, and the “SPOT peptide array binding signal intensity” value was at most 0.
